Assay [1] concerns Plasmodium falciparum Sir2 (PF13_0152, Sir2A). In words: Plasmodium falciparum Sir2A binding compounds – biochemical, small-molecule microarray, 635 nm fluorescence, primary screen (AID 1098).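 Note: score merges spot fluorescence intensity with its signal-to-noise ratio.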 The following applies: fluorescence 635 nm, higher = more signal.
Assay [2] is described as follows: probe aDKK1 binding to arrayed compounds – biochemical, biotinylated probe, 635/667 nm fluorescence, primary screen (AID 1099).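 Note: score merges 667nm spot fluorescence with signal to noise across triplicate slides.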 The conditions noted are these: small-molecule microarray, higher = more signal.
A short description of assay [3]: probe aCHRDL2 binding to arrayed compounds – biochemical, biotinylated probe, 635/667 nm fluorescence, primary screen (AID 1100). The following applies: small-molecule microarray, higher = more signal.
Assay [4] is described as follows: change in splice reporter luminescence, either direction, cell-based, HEK293, spliceosome inhibition project, primary screen (AID 1101).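 Note: HEK293 cells carrying a splicing-competent luciferase reporter gene; test concentration not given here.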 The following applies: HEK293 splicing luciferase reporter, 24 h, higher = more signal, called active from +8 up or from −8 down.
Assay [5] concerns the target Fibroblast growth factor 10 (Homo sapiens) (UniProt O15520). In words: compounds binding fibroblast growth factor 10 – biochemical, small-molecule microarray, 635 nm fluorescence, primary screen (AID 1102). The conditions noted are these: FGF10 binding, fluorescence 635 nm, higher = more signal.
The subject of assay [6] is glycogen synthase kinase-3 (GSK3A per assay name; protocol says GSK3B). In words: compounds binding glycogen synthase kinase-3 – biochemical, small-molecule microarray, 635 nm fluorescence, GSK3A, primary screen (AID 1103). Note: the record names both GSK3A and GSK3B. The conditions noted are these: fluorescence 635 nm, higher = more signal.
The target in assay [7] is Epidermal growth factor receptor (Homo sapiens) (UniProt P00533). In words: compounds binding epidermal growth factor receptor – biochemical, small-molecule microarray, 635 nm fluorescence, primary screen (AID 1104).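 Note: score merges 667 nm emission intensity with spot signal to noise over triplicate slides.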 The following applies: EGFR binding, higher = more signal.
Assay [8] concerns the target Follistatin-related protein 3 (Homo sapiens) (UniProt O95633). In words: compounds binding follistatin-related protein 3 – biochemical, small-molecule microarray, 635 nm fluorescence, primary screen (AID 1105).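 Note: score merges emission near 667 nm and signal to noise per printed spot across three slides.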 The conditions noted are these: FSTL3 binding, higher = more signal.
In assay [9] the target is Dickkopf-related protein 1 (Homo sapiens) (UniProt O94907). In words: small molecules binding DKK1 protein – biochemical, small-molecule microarray, 635 nm fluorescence scan, primary screen (AID 1106).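 Note: score merges emission near 667 nm with signal to noise over three replicate slides.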 The conditions noted are these: higher = more signal.
Assay [10] deals with Inhibin beta A chain (activin A). In words: small molecules binding activin A – biochemical, small-molecule microarray, 635 nm fluorescence scan, primary screen (AID 1107).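 Note: mouse activin A protein probed at 4.33 µg/mL on printed slides; score merges bound-protein fluorescence near 667 nm with spot signal-to-noise.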 The conditions noted are these: INHBA, higher = more signal.
The test system of assay [11] is Human papillomavirus type 1a protein E7 (residues 44-93). In words: small molecules binding HPV E7 44-93 – biochemical, small-molecule microarray, residues 44-93, 635 nm fluorescence, primary screen (AID 1108).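 Note: E7 fragment applied at 1 µg/mL in TBST for 1 h at 4 C; score combines spot fluorescence with its signal to noise ratio.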 The conditions noted are these: fluorescence 635 nm, higher = more signal.
A short description of assay [12]: hepatitis C replication reporter changes, two-sided – Huh7 cells, luciferase reporter, HCV replication inhibitor project, primary screen (AID 1109).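 Note: huh7 hepatoma cells harbouring a luciferase neomycin HCV replicon reporter; luciferase luminescence as measure of HCV replicon replication; test concentration not given here.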 The conditions noted are these: Huh7 HCV replicon luciferase reporter, 48 h; higher = more signal. (In general: In a reporter assay the amount or activity of a reporter protein is the signal.)
Assay [13] addresses Left-right determination factor 2 (Homo sapiens) (UniProt O00292). In words: small molecules binding LEFTY2 protein – biochemical, small-molecule microarray, 635 nm fluorescence scan, primary screen (AID 1110). The following applies: higher = more signal.
Assay [14] addresses Calmodulin-1 (Homo sapiens) (UniProt P0DP23). In words: small molecules binding calmodulin-1 with EGTA – biochemical, small-molecule microarray, Cy5-labelled CALM1, profiling panel (AID 1111).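 Note: labelled calmodulin applied in Tris saline Tween buffer holding calcium plus EGTA and DTT.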 The conditions noted are these: Cy5-CALM1 binding fluorescence, higher = more signal.
Assay [15] shares this target. In words: small molecules binding Ca-loaded calmodulin-1 – biochemical, small-molecule microarray, Cy5-labelled CALM1, plus calcium, artefact control for SMM control-protein annotation, profiling panel (AID 1112).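 Note: score merges spot fluorescence with signal to noise from triplicate slides.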 The following applies: Cy5-CALM1 binding fluorescence, higher = more signal.
A short description of assay [16]: probe aWnt5a binding to arrayed compounds – biochemical, biotinylated probe, 635/667 nm fluorescence, primary screen (AID 1113).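 Note: score merges 667 nm fluorescence intensity with signal-to-noise per printed feature.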 The conditions noted are these: small-molecule microarray, higher = more signal.
The nature of assay [17]: probe aShh binding to arrayed compounds – biochemical, biotinylated probe, 635/667 nm fluorescence, primary screen (AID 1114).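 Note: probe is biotin-labelled aShh protein from a stem cell growth factor screen; measures binding of labelled protein to compounds printed on the slide; score merges feature fluorescence at 667 nm with signal-to-noise.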 The conditions noted are these: small-molecule microarray, higher = more signal.
A short description of assay [18]: probe aNog binding to arrayed compounds – biochemical, biotinylated probe, 635/667 nm fluorescence, primary screen (AID 1115).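 Note: probe is biotinylated aNog protein used at 0.15 µg/mL for 1 h at 4 C; z-score combines 667 nm fluorescence of each spot with its signal to noise.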 The following applies: small-molecule microarray, higher = more signal.
Assay [19] concerns the target Torsin-1A-interacting protein 1 (Homo sapiens) (UniProt Q5JTV8). In words: compound microarray binding of lysate hLAP1 – cell lysate, small-molecule microarray, COS7 lysate, 635/667 nm fluorescence, primary screen (AID 1116). The conditions noted are these: 635 nm fluorescence, higher = more signal.
In assay [20] the target is Alpha-bungarotoxin (Bungarus multicinctus) (UniProt P60615). In words: compounds binding labelled alpha-BTX control protein – biochemical, small-molecule microarray, Alexa647 label, 635/667 nm fluorescence, artefact control for SMM control protein annotation, profiling panel (AID 1117). The conditions noted are these: alpha-BTX-A647 binding fluorescence, higher = more signal.

“And” between values parts separate entries of the source, which are not always exact repeats. Equal values may be shown once. The source made the active and inactive calls.

Chain of Epidermal growth factor receptor (Homo sapiens) (P00533 whole entry, looked up): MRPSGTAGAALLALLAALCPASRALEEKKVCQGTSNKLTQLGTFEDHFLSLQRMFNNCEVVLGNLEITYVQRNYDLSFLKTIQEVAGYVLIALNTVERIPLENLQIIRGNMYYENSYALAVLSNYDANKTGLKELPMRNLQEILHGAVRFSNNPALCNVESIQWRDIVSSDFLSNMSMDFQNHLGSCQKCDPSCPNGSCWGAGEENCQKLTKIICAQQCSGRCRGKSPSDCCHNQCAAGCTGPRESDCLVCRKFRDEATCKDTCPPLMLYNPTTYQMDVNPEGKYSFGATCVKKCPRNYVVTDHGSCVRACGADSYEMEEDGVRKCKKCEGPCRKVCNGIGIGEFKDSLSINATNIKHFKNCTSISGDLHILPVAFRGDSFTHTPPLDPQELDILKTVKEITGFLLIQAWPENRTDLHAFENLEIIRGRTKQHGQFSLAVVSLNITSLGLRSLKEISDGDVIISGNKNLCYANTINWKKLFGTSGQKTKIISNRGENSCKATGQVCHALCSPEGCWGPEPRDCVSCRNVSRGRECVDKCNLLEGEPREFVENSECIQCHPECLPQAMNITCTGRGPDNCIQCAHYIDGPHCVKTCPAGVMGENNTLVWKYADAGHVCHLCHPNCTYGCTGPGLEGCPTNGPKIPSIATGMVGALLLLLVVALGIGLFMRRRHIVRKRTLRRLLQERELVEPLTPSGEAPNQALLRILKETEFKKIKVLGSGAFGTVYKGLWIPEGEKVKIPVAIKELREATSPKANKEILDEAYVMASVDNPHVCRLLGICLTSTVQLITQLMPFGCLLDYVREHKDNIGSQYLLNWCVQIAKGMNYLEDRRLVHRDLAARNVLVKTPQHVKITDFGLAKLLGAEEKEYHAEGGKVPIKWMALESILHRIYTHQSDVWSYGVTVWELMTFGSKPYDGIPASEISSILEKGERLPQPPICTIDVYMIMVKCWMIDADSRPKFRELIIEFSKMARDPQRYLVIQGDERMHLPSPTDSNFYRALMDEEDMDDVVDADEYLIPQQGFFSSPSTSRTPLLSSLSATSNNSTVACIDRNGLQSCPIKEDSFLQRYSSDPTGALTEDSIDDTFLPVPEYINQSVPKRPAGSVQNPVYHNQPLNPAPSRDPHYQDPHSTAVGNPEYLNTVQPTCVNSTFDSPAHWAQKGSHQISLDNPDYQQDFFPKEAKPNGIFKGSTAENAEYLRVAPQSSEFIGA
Chain of Left-right determination factor 2 (Homo sapiens) (O00292 whole entry, looked up): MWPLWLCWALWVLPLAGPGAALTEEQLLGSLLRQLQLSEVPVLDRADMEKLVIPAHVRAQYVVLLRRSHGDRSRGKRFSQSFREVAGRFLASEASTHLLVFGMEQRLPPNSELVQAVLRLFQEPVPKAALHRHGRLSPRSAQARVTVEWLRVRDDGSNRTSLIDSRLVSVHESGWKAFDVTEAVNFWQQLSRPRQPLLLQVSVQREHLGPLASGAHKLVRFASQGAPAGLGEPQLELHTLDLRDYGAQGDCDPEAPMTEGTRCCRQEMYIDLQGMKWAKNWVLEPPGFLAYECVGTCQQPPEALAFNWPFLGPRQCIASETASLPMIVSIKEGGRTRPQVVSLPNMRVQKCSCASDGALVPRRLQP
Chain of Follistatin-related protein 3 (Homo sapiens) (O95633 whole entry, looked up): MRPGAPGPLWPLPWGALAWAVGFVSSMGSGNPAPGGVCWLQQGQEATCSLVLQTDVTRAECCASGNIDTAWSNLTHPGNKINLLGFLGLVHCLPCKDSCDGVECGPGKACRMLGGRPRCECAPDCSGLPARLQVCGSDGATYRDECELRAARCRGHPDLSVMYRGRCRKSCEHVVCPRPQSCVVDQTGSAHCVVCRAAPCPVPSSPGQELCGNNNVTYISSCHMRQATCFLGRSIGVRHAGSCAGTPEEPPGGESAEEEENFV
Chain of Dickkopf-related protein 1 (Homo sapiens) (O94907 whole entry, looked up): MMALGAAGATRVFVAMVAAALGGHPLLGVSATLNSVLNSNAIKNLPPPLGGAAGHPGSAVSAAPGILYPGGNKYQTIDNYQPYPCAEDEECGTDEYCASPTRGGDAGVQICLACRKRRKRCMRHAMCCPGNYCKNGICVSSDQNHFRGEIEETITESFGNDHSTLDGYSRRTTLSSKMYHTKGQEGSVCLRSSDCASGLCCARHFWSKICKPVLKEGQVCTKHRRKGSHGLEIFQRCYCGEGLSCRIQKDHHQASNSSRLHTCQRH
Chain of Fibroblast growth factor 10 (Homo sapiens) (O15520 whole entry, looked up): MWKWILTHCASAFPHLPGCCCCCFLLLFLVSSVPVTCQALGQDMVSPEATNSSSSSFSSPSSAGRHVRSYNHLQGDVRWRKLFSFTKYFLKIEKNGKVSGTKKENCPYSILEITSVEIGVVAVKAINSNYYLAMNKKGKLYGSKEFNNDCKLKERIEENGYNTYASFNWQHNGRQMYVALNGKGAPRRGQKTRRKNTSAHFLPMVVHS
Chain of Torsin-1A-interacting protein 1 (Homo sapiens) (Q5JTV8 whole entry, looked up): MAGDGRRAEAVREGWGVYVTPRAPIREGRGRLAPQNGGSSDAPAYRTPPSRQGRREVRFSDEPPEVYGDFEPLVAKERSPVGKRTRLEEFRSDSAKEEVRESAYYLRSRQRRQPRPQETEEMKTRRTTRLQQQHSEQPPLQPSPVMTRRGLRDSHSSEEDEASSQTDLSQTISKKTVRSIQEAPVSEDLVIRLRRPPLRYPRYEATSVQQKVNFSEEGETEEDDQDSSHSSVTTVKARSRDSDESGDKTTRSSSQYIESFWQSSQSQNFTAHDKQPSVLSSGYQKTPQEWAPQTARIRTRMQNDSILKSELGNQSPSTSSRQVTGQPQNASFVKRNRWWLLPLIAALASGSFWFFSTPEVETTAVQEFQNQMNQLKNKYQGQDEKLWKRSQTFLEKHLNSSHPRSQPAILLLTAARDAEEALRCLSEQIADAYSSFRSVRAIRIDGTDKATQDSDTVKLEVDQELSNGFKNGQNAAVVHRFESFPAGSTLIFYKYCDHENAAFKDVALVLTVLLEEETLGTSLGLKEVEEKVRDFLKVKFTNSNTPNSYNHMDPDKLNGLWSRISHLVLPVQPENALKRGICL
Chain of Alpha-bungarotoxin (Bungarus multicinctus) (P60615 whole entry, looked up): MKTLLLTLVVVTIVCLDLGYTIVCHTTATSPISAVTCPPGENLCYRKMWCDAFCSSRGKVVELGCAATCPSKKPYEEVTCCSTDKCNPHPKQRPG

Consider `CO[C@@H]1COC(=O)CC=C[C@H](C)COC(=O)[C@H](C)NC(=O)CC=C[C@H]1C`, for which the composite z-score is 0.237 in [1]; -0.525 in [2]; -0.774 in [3]; 0.754 in assay [5]; 0.736 in assay [6]; 0.715 in [7]. The composite z-score in assay [8] is 0.829; in assay [9], 0.951; in [10], 0.249; in [11] it was -0.103; in assay [13], 0.663; in assay [14], -0.76. The composite z-score is -0.754 in [15]; -0.13 in assay [16]; 0.178 in assay [17]; -0.118 in assay [18]; 0.542 in [19]; -0.711 in assay [20]. Also, the z-score in assay [4] was -0.401 (inactive); in assay [12], -0.394.

As to `CCC[C@@H]1C[C@@]1(CCC)[C@@H](NC(=O)c1ccc(-c2ccccc2)cc1)c1cccc(Cl)c1`, the composite z-score in [1] is 1.21 and 0.366; in assay [2], 1.34 and 0.898; in assay [3], 1.09 and 1.13; in assay [5], -0.592 and 0.143; in assay [6], -0.826 and -0.349; in assay [7] it was -0.346 and 0.0087. Moreover, the composite z-score was -0.46 and -0.339 in assay [8]; -0.0916 and -0.455 in [9]; 1.53 and 0.896 in [10]; -0.802 and 0.457 in assay [11]; -0.307 and -0.135 in assay [13]; -1.57 and 0.535 in assay [14]. For the same compound, the composite z-score is -1.45 and 0.215 in assay [15]; 0.874 and 0.103 in assay [16]; 2.27 and -0.138 in assay [17]; 2.75 and 0.507 in assay [18]; 0.415 and 0.868 in assay [19]; -0.899 and -0.0107 in assay [20]. For the same compound, the z-score in [4] is -3.74 (inactive) and -1.69 (inactive); in assay [12] it was -2.13 and -2.05.

`C=C[C@H](C)[C@@H](O)c1ccc(OCCO)cc1`: the composite z-score in [1] is 1.19 and -0.0088; in [2] it was 0.892 and -0.0695; in assay [3], 0.689 and 0.639; in [5] it was -1.09 and -0.675; in assay [6], -0.914 and -0.622; in assay [7], -1.51 and -0.966. In addition, the composite z-score in assay [8] was -1.35 and -0.796; in assay [9] it was -1.05 and -0.262; in assay [10], -1.03 and -0.831; in assay [11], -1.92 and -0.467; in [13], -1.11 and -1.45; in assay [14] it was -0.827 and -0.366. Also, the composite z-score was 0.717 and 0.1 in assay [15]; -0.261 and -0.252 in assay [16]; -0.289 and 0.0639 in assay [17]; -0.194 and -0.381 in [18]; -0.998 and 0.225 in assay [19]; -1.12 and -0.0745 in assay [20]. Besides, the z-score in [4] was -0.636 (inactive) and -0.215 (inactive); in [12], 0.15 and 0.616.

As to `C=CCN(CCCCC)C(=O)C1N(C(C)(C)CO)C(=O)C2C(C(=O)O)C3C=CC21O3` (stereo not given), the composite z-score was -0.0662 and -1.13 in [1]; -0.706 and -0.0156 in [2]; 0.767 and 0.884 in [3]; -1.96 and -0.741 in [5]; -1.35 and -0.534 in [6]; -1.79 and -1.92 in [7]. The composite z-score in assay [8] is -1.65 and -2.06; in [9], -1.61 and -2.14; in assay [10] it was -3.53 and -1.16; in assay [11], -2.03 and -0.698; in [13] it was -1.51 and -1.83; in assay [14] it was -0.569 and -0.284. Further, the composite z-score was 0.515 and 1.07 in assay [15]; -0.297 and -0.176 in assay [16]; -0.0626 and -0.138 in assay [17]; -0.0809 and 0.274 in assay [18]; -1.47 and -0.47 in assay [19]; -1.26 and -2.68 in assay [20]. Further, the z-score is 0.507 (inactive) and 0.484 (inactive) in [4]; -0.954 and -0.659 in assay [12].

As to `COC(=O)C1=C(C)N(Cc2ccccc2)C2=C3C(=O)CCC[C@@H]3[C@@](O)(C(=O)OC)C(=O)N2[C@@H]1c1ccccc1`, the composite z-score was 0.464 and -0.773 in assay [1]; 0.0021 and -0.0015 in assay [2]; -0.334 and -0.299 in assay [3]; 0.887 and 0.389 in [5]; 0.379 and 0.224 in [6]; 0.459 and 0.433 in [7]. For the same compound, the composite z-score in [8] is 0.843 and 0.284; in [9], 0.641 and 0.516; in [10], 0.177 and 0.506; in [11], -0.0225 and -0.0706; in [13], 0.278 and 0.372; in assay [14], -0.255 and -0.674. Also, the composite z-score in assay [15] is -0.361 and -0.0671; in assay [16], -0.144 and -0.0185; in [17] it was -0.182 and 0.187; in assay [18], -0.424 and 0.0775; in [19], 0.617 and 0.179; in [20], 0.187 and -0.503. In addition, the z-score in [4] was 0.732 (inactive) and -1.28 (inactive); in assay [12], -0.571 and -2.09.

The values are drawn from PubChem BioAssay.
